Among the data in PubChem BioAssay (NCI) are growth values, retold here.

Holding throughout (assay): NCI-60 one-dose screen, 48 h (100 = growth as untreated, 0 = no growth, -100 = all killed)
What all share (details): 10 µM unless noted

Assay [1] deals with SK-MEL-2 melanoma.
The subject of assay [2] is EKVX NSCLC.
The subject of assay [3] is SN12C renal.
Assay [4] has as its system UO-31 renal.
Assay [5] relates to TK-10 renal.
Assay [6] has as its system ACHN renal.
Assay [7] deals with CAKI-1 renal.
Assay [8] has as its system A498 renal.
The subject of assay [9] is CCRF-CEM leukemia.
Assay [10] has as its system MOLT-4 leukemia.

Compounds without any hit were thinned out: in the full panel of roughly 83,000, 20% have a hit.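 The endpoint reported here, percent growth, reads 100 for growth as untreated, 0 for no net growth and -100 for all cells dead.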 Unmarked numbers belong to inactive results. Active and inactive are the calls of the source. Rule for the calls: active = growth percent below 10; inactive = the rest.

For the compound `O=C(c1ccc(-c2nc(CSc3nc4ccccc4s3)no2)cc1)N1CCSCC1`, the growth was 45.7% in assay [1]; 47.1% in assay [2]; 82.3% in assay [3]; 55.6% in [4]; 55.1% in [5]; 60.4% in [6]. Further, the growth in [7] is 63.5%; in assay [8], 82.1%; in assay [9], 71.2%; in [10], -1.49% (active).

For `COC(=O)c1c2c(c(C)[n+]([O-])c1C)C(=O)C=C(NCc1ccc(Br)cc1)C2=O`, the growth is -54% (active) in [1]; -85.3% (active) in [2]; -77.7% (active) in assay [3]; -85.8% (active) in assay [4]; 2.5% (active) in assay [5]; -73.2% (active) in [6]. Further, the growth in assay [7] is -25.7% (active); in [8], -86.4% (active); in assay [9], -12.6% (active); in assay [10], -21.7% (active).

For `CNc1nc(S(=O)c2ccc(C#N)cc2)nc2ccccc12` (stereo not given), the growth in assay [1] was 105%; in [2], 82.2%; in [3] it was 68.9%; in assay [4], 60.2%; in assay [5], 109%; in assay [6], 41.8%. Also, the growth is 39.9% in [7], 86% in assay [8], 32.2% in [9] and 68.6% in [10].

In the case of `COC(=O)c1cc(-c2ccc(OC)cc2)[nH]c1N/N=C/c1c(Cl)cccc1Cl`, the growth was 52.9% in assay [1]; 20.1% in [2]; 26% in assay [3]; 27.9% in [4]; 47.8% in assay [5]; 39.3% in assay [6]. Besides, the growth in assay [7] is -5.7% (active); in [8] it was -2.53% (active); in assay [9] it was 12.2%; in assay [10] it was 12.4%.

With `Cc1ccc(-c2nn(-c3ccccc3)cc2C=C2C(=O)ON=C2C(C)C)cc1`, the growth in assay [1] is 84.5%; in assay [2] it was 102%; in assay [3] it was 75.9%; in assay [4], 72%; in assay [5], 86.9%; in [6] it was 89.3%. For the same compound, the growth in assay [7] is 61.3%; in [8] it was 84.9%; in [9], 1.71% (active); in assay [10], -15.6% (active).

As to `Cc1nnc(-n2c(O)cc(=O)n(-c3ccccc3)c2=S)nc1/C=C/c1ccc(N(C)C)cc1`, the growth in assay [1] is 55.2%; in [2] it was 66.7%; in assay [3], 65.3%; in assay [4] it was 17.1%; in assay [5] it was 28.1%; in assay [6] it was 62%. Moreover, the growth in assay [7] was 23.4%; in assay [8], 52.1%; in assay [9], 52.5%; in assay [10], 56.1%.

In the case of `CCN1C(=O)N(CC)C2C1NN=c1s/c(=C\c3cccc([N+](=O)[O-])c3)c(=O)n12` (stereo not given), the growth in assay [1] was 43.4%; in [2] it was 50.5%; in assay [3] it was 25.5%; in assay [4] it was 41.1%; in assay [5], 69.6%; in assay [6], 32.9%. For the same compound, the growth is 25.7% in assay [7], 13% in assay [8], 10.8% in [9] and 15.6% in [10].

With `O=C(O)CNC1=C(Cl)C(=O)c2ccccc2C1=O`, the growth is 100% in assay [1]; 98.6% in assay [2]; 92.7% in assay [3]; 58.9% in assay [4]; 110% in assay [5]; 91.2% in assay [6]. Also, the growth is 76.7% in [7], 102% in assay [8], 91.4% in assay [9] and 100% in assay [10].

On to `COc1cc(-c2nc3cc(Cl)c(Cl)cc3[nH]2)ccc1OCC(=O)N=Nc1c(O)[nH]c2ccc([N+](=O)[O-])cc12`, for which the growth in [1] is 102%; in [2], 96.2%; in [3], 81.2%; in assay [4] it was 91.1%; in [5] it was 124%; in assay [6] it was 104%. Moreover, the growth in [7] was 97.2%; in assay [8] it was 109%; in assay [9], 21.6%; in assay [10], 74.2%.

Regarding `O=C(Nc1nc2ccc(F)cc2s1)c1cccnc1Nc1ccc(Cl)cc1`, the growth in assay [1] is 54.4%; in [2] it was 9.81% (active); in assay [3], 17.9%; in assay [4], 56.2%; in assay [5] it was 27.4%; in [6], 38.8%. For the same compound, the growth in assay [7] was 20.2%; in [8] it was 17.9%; in [9], 5.11% (active); in assay [10], 16.6%.

With `Cc1cccc(Cl)c1NC(=O)c1ccc2nc(NC(=O)NCCN(C)C)sc2c1`, the growth was 103% in assay [1]; 104% in assay [2]; 92% in [3]; 90.1% in [4]; 111% in [5]; 92.9% in [6]. In addition, the growth in assay [7] is 95.1%; in assay [8], 90.7%; in assay [9] it was 79.4%; in [10], 80.2%.

With `O=C(O)c1[nH]c(=O)[nH]c(=O)c1[N+](=O)[O-]`, the growth is 158% in assay [1]; 119% in assay [2]; 108% in assay [3]; 96.3% in assay [4]; 119% in assay [5]; 102% in assay [6]. Besides, the growth in assay [7] is 95.2%; in assay [8], 118%; in assay [9], 113%; in [10] it was 77.4%.

Regarding `COc1cc(-n2cc(-c3cc(O)c(C/C=C(\C)CCC=C(C)C)c(O)c3)nn2)cc2c1O[C@]1(C)CC[C@@H](O)C(C)(C)[C@H]1C2`, the growth in [1] was -17.1% (active); in assay [2], 28%; in assay [3] it was 24.9%; in assay [4], -53.8% (active); in assay [5] it was 40.2%; in assay [6], 16.6%. The growth in [7] was 12%; in [8] it was 10.7%; in [9], 0.511% (active); in assay [10], -0.403% (active).
